Screen size: about 140,000 compounds; about 2,100 (1.5%) were called active. Rule as the data show it: active = protection mostly above about 24% (no sharp cut-off); inactive = mostly below about 26%. The sample as a whole holds a higher share of actives than the screen did.

This assay in a line: blockers of measles virus-induced cell death – single point, MLSMR library, absorbance, measles RdRp inhibitor project, primary screen (AID 841). Conditions: Measles virus-infected cells, CPE protection, at 4 µM, stronger effect = higher value.
In the case of `Cc1ccccc1CSc1nnc(Cn2c(=O)sc3ccccc32)n1C`, the protection (pct of control) was 42.8% (active).

With `CCc1cccc(CC)c1NC(=O)COc1ccccc1C(=O)c1cc(C#N)c(=O)n(C2CCCCC2)c1`, the protection (pct of control) was 11.3% (inactive).

As to `Cc1c(C(=O)Nc2cccc(Cl)c2)cn2c(nc3ccccc32)c1C#N`, the protection (pct of control) is 8.24% (inactive).

For `CCOc1ccc2nc(C(=O)N3CCCC(C)C3)sc2c1` (stereo unspecified), the protection (pct of control) is 14.9% (inactive).

For the molecule `COC(=O)[C@H](Cc1ccccc1)NC(=O)N1CC(C)OC(C)C1` (stereo partly specified), the protection (pct of control) was 13.1% (inactive).

For the molecule `O=C(/C=C/c1cccc([N+](=O)[O-])c1)NCCSCc1ccco1`, the protection (pct of control) was 4% (inactive).

Take `COc1ccc(Oc2c(Cl)cnn(-c3ccccc3)c2=O)cc1`: the protection (pct of control) was 42.2% (active).

`CC(NC(=O)CSc1nc2c(cc1C#N)CN(C)CC2)c1ccccc1` (stereo unspecified): the protection (pct of control) is 48.7% (active).

`CCOc1cc(C2C(C(=O)OC)=CN(C3CCCC3)C=C2C(=O)OC)cc(Br)c1O`: the protection (pct of control) is 8.51% (inactive).

Regarding `CC(=O)Cc1nsc(NC(=O)c2csc3c2CCCC3)n1`, the protection (pct of control) is 2.51% (inactive).

On to `COc1cc(OC)c(C(=O)Nc2ccccc2-c2ccccc2)cc1OC`, for which the protection (pct of control) was 39.7% (inactive).

On to `Cc1cc(Cl)ccc1OCCCC(=O)NCc1ccncc1`, for which the protection (pct of control) was 6.27% (inactive).

As for `CCCc1ccc(-c2csc(NC(=O)Cc3cccs3)n2)cc1`, the protection (pct of control) is 25% (inactive).

For the molecule `COC(=O)c1sccc1NC(=O)c1csc2c1CCCC2`, the protection (pct of control) was 9.63% (inactive).

`CCOC(=O)Cc1csc(SCC(=O)NC(C)C23CC4CC(CC(C4)C2)C3)n1` (stereo unspecified): the protection (pct of control) is 4.07% (inactive).

As for `CCCCC(=O)Nc1ccc2c(c1)OCCO2`, the protection (pct of control) is 11% (inactive).

As to `COc1ccc(Br)cc1C(=O)NC(=S)Nc1cc(-c2nc3ccccc3[nH]2)ccc1C`, the protection (pct of control) is 3.52% (inactive).

In the case of `COc1cc(/C=N/n2c(C)n[nH]c2=S)ccc1OCc1ccccc1`, the protection (pct of control) is 79.2% (active).

As to `COc1ccc([C@H]2[C@H](C(C)=O)N3N=Cc4ccccc4C3C23C(=O)OC(C)(C)OC3=O)cc1` (stereo partly specified), the protection (pct of control) is 9.43% (inactive).

Consider `CCc1ccc(-c2cc(C(=O)NN3CCN(C)CC3)c3ccccc3n2)cc1`, for which the protection (pct of control) was 5.27% (inactive).

With `O=C(Cc1ccc(-n2c(=O)[nH]c3ccccc3c2=O)cc1)N1CCN(c2cccc(Cl)c2)CC1`, the protection (pct of control) was 2.23% (inactive).

With `CCCc1cc(=O)[nH]c(SCc2ccc(C#N)cc2)n1`, the protection (pct of control) is 2.18% (inactive).

As to `CC1(C)CC(=O)C(C=NCCC2=CCCCC2)=C(O)C1`, the protection (pct of control) is 36.1% (active).

`CCn1nc(C(=O)OCC(=O)N2c3ccccc3CC2C)c2ccccc2c1=O` (stereo unspecified): the protection (pct of control) is 10.5% (inactive).

As for `COc1cc2c(cc1OC)C(=O)NCC(C)(C)O2`, the protection (pct of control) is 6.34% (inactive).

Take `CCOc1ccc(S(=O)(=O)N2CCCCCC2)c2ccccc12`: the protection (pct of control) is 3.16% (inactive).

With `COc1ccc(OC)c(-n2nnnc2SCC(=O)Nc2cc(C)ccc2OC)c1`, the protection (pct of control) is 17.2% (inactive).

For the molecule `CCOc1ccc(Br)cc1CSC(=N)N`, the protection (pct of control) is 25.8% (active).

`COc1ccc(C(=O)N(Cc2ccc(N(C)C)cc2)C2CCS(=O)(=O)C2)cc1` (stereo unspecified): the protection (pct of control) is 1.51% (inactive).

Regarding `Cc1nc2cc(NC(=O)CSc3nc4c(C)cccc4cc3C#N)ccc2s1`, the protection (pct of control) is 7.78% (inactive).

In the case of `O=C(N/N=C/c1ccc2c(c1)OCO2)c1ccc(Cn2cc([N+](=O)[O-])cn2)o1`, the protection (pct of control) is 18.3% (inactive).

On to `C=CCSc1nnc(Cn2c(=O)sc3ccccc32)n1C`, for which the protection (pct of control) is 12.3% (inactive).

As for `COC(=O)Cc1ccc(N(Cc2ccccc2F)S(=O)(=O)c2ccc(Br)cc2)cc1`, the protection (pct of control) is 18.5% (inactive).

On to `O=S(=O)(/N=C(/Nc1ccccc1)c1ccccc1)c1cccs1`, for which the protection (pct of control) was 4.51% (inactive).

Consider `CN(CC(=O)Nc1ccc(N2CCOCC2)cc1)CC(=O)Nc1ccccc1[N+](=O)[O-]`, for which the protection (pct of control) was 21% (inactive).

Regarding `COc1cccc(C2SCC(=O)N2c2cccc(C)c2)c1OC` (stereo unspecified), the protection (pct of control) was 8.06% (inactive).

As to `CCCCN=C(N)/C(C(=O)OCC)=C(\O)c1ccc(OC)cc1`, the protection (pct of control) was 6.3% (inactive).

In the case of `COCCOC(=O)c1c(C)oc2cc(Br)c(OCC(N)=O)cc12`, the protection (pct of control) was 16.4% (inactive).

`O=C(O)c1ccc2c(c1)C(=O)N(NC(=O)c1ccc(O)cc1)C2=O`: the protection (pct of control) is 16.8% (inactive).

As to `C=CCN(c1ccc(C(=O)Nc2cc(C)cc(C)c2)cc1)S(C)(=O)=O`, the protection (pct of control) is 12.6% (inactive).

For the molecule `COc1ccc2c(c1)cc1n2CCN=C1NN`, the protection (pct of control) was 25.1% (active).

On to `CCC(C)NC(=O)c1ccc(N2CCC3(CC2)OCCO3)c([N+](=O)[O-])c1` (stereo unspecified), for which the protection (pct of control) was 13.6% (inactive).

Take `COc1ccc(Cl)cc1NC(=O)[C@@H]1CCCN1C(=O)c1cccs1`: the protection (pct of control) was 6.26% (inactive).

With `CN1CCN(S(=O)(=O)c2ccc(NC(=S)NC(=O)C3CC3)cc2)CC1`, the protection (pct of control) is 7.47% (inactive).

On to `COc1ccc(NC(=O)Nc2ccc3nc(C)c(C)nc3c2)cc1`, for which the protection (pct of control) is 2.45% (inactive).

For `CCOCCCNC(=O)C(NC(=O)CNC(=O)c1ccccc1)c1ccc(C)cc1` (stereo unspecified), the protection (pct of control) is 7.37% (inactive).

Regarding `Cc1cccc(NC(=O)COc2ccc(Br)cc2C)n1`, the protection (pct of control) is 6.52% (inactive).

Regarding `Cc1ccc(NC(=O)CSCC(=O)NC2CCCCC2)cc1`, the protection (pct of control) was 36.4% (inactive).

For `Cc1ccc(NC(=O)CN(C)Cc2ccc(F)cc2)c([N+](=O)[O-])c1`, the protection (pct of control) is 64.2% (active).

`Cc1cc(=O)n2nc(N3CCCC(C(=O)NCCC4=CCCCC4)C3)sc2n1` (stereo unspecified): the protection (pct of control) was 38.4% (active).

On to `Cc1ccccc1N(C(=O)Cc1cccs1)C(C(=O)NC1CCCCC1)c1cn(C)nc1C` (stereo unspecified), for which the protection (pct of control) is 20.1% (inactive).

For the molecule `CCCCc1ccc(NC(=S)N2CCCC(CO)C2)cc1` (stereo unspecified), the protection (pct of control) was 11.5% (inactive).

As to `O=[N+]([O-])c1ccccc1SNc1ccccn1`, the protection (pct of control) is 4.84% (inactive).

For the molecule `Cn1ncc2c(Nc3cccc4ccccc34)ncnc21`, the protection (pct of control) is 3.59% (inactive).

For the molecule `CCOC(=O)c1c(C)[nH]c(=S)c(C#N)c1-c1ccccc1`, the protection (pct of control) is 1.99% (inactive).

As for `O=C(CN1C(=O)c2cccc3cccc(c23)C1=O)N1CCCCC1`, the protection (pct of control) was 4.32% (inactive).

Consider `COC(=O)[C@H](Cc1ccccc1)NC(=O)[C@@H]1C[C@H]1[C@@H](NC(=O)OCc1ccccc1)c1ccccc1`, for which the protection (pct of control) was 49.5% (active).

On to `Cc1c(C(=O)NCCN2C(=O)S/C(=C\c3cccs3)C2=O)cccc1[N+](=O)[O-]`, for which the protection (pct of control) is 19.9% (inactive).

As for `Cc1ccc(-c2nc(C)sc2CC(=O)OCC(=O)Nc2c(F)cccc2F)cc1`, the protection (pct of control) is 4.46% (inactive).

On to `COc1ccc(NC(=O)CSc2nnc(-c3cccs3)n2Cc2ccco2)cc1OC`, for which the protection (pct of control) was 5.61% (inactive).

Turning to `C=CCNC(=O)CSc1nc2sc(C)c(C)c2c(=O)[nH]1`, the protection (pct of control) is 1.51% (inactive).
